Only some compounds are listed: those with a hit (about 4.7% of all), similar ones and a draw of the others.
PfHsp90 set2: inhibits growth of yeast expressing Plasmodium falciparum Hsp90. S. cerevisiae expressing PfHsp90, BacTiter-Glo ATP, 48 h; yeast lacking PDR1 and PDR3 efflux regulators. inhibition, % at 9.4 µM. hit rate 0.32% among 310,000;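 active = every replicate shows inhibition above about 80%, whatever the replicate mean, limit read from the data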
tim10-1 inh: growth inhibitors of tim10-1 mutant yeast. hit rate 2.2% among 330,000. inhibition, % at 20 µM. S. cerevisiae tim10-1 ts strain growth, BacTiter-Glo, 24 h. AID 463190;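 active = inhibition of at least 40%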;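 also: mutant grown at 25 °C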
TIM10 inh: TIM10 yeast growth inhibition. S. cerevisiae TIM10 strain growth, BacTiter-Glo luminescence, 24 h. hit rate 1.4% among 330,000. AID 463195. inhibition, % at 10 µM;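 active = inhibition of 40% or more at the single tested concentration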;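 also: wild-type TIM10 isogenic control strain grown at permissive 25 °C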
tim23-1 inh: growth inhibitors of tim23-1 mutant yeast; hit rate 1.3% among 330,000; inhibition, % at 20 µM; S. cerevisiae tim23-1 growth, BacTiter-Glo luminescence, 24 h;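 active = growth inhibition of the mutant yeast at or above 50%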;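 also: temperature-sensitive mutant grown at 25 °C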
ATG4B inhibitor: inhibitors of human ATG4B cysteine protease | Q9Y4P1 | ATG4B cleavage of LC3-PLA2, NBD-HPC fluorescence, 1 h | inhibition, % at 8.33 µM | hit rate 0.51% among 340,000 | AID 504462; in the data active = inhibition above about 40%
Target sequence (Q9Y4P1 whole entry, looked up): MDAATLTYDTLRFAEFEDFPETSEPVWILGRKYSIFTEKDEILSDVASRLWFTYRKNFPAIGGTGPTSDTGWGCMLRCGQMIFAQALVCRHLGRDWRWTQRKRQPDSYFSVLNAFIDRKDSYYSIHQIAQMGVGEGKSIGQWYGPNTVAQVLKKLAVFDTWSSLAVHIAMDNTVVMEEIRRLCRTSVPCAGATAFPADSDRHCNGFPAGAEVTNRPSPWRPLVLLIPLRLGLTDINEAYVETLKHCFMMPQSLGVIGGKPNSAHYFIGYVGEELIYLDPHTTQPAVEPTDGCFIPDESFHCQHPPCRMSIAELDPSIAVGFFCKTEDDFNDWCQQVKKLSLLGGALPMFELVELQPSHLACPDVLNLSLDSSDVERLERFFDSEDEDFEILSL
SKKanGAS inh: blocks kanamycin growth of S. pyogenes SKKanGAS strain; hit rate 1.3% among 300,000; BacTiter-Glo, 6 h; inhibition, % at 7.5 µM;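 active = mean replicate score, as percent of positive control median, at least 50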;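 also: strain carries kanamycin resistance gene driven by streptokinase promoter and grows in 40 µg/ml kanamycin; loss of luminescence reflects streptokinase promoter inhibition or plain growth inhibition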
tim10-1 conf: confirmation of tim10-1 mutant yeast growth inhibitors; AID 463213; hit rate 56% among 7,400; S. cerevisiae tim10-1 ts strain growth, BacTiter-Glo, 24 h; inhibition, % at 20 µM; shares compounds with tim10-1 inh;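 active = inhibition of yeast growth at or above a set limit in either of two repeat tests at 20 µM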;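 also: tim10-1 mutant grown at permissive 25 °C to find synthetic lethal compounds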
tim10 confirm: confirmation of TIM10 yeast growth inhibitors. hit rate 63% among 4,600. inhibition, % at 10 µM. S. cerevisiae tim10 strain growth, BacTiter-Glo luminescence, 24 h. shares compounds with TIM10 inh;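 active = inhibition of yeast growth at or above a set limit in either of two replicates at 10 µM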; also: this counterscreen used the strain with wild-type TIM10
tim23-1 confirm: confirmation of tim23-1 mutant yeast growth inhibitors; inhibition, % at 20 µM; shares compounds with tim23-1 inh; hit rate 83% among 4,400; S. cerevisiae tim23-1 growth, BacTiter-Glo luminescence, 24 h;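 active = inhibition above about 39% in either of two replicate wells at 20 µM, limit read from the data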;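 also: temperature-sensitive tim23-1 mutant grown at 25 °C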
Of the large screens only hits and unclear results are named; the others gave an inactive call (follow-up assays come after a bar, where shown).

O=C(c1ccc(Cl)cc1)c1cnc(-c2ccccc2)s1	none (no result: tim10-1 inh, TIM10 inh, tim23-1 inh, SKKanGAS inh)
Cc1ccc2nc(-c3cccs3)oc(=O)c2c1	none (no result: PfHsp90 set2)
CCOC(=O)c1sc(-c2ccc(C(F)(F)F)cc2)nc1O	PfHsp90 set2 106, tim10-1 inh 46, tim23-1 inh 74 | tim10-1 conf inactive | tim23-1 confirm inactive
Cc1cc(CNC(=O)COc2ccc(C)c(C)c2)c2ccccc2n1	none (no result: PfHsp90 set2)
O=C1c2ccccc2C(=O)c2[nH]cnc21	none (no result: tim10-1 inh, TIM10 inh, tim23-1 inh)
Cc1ccc(S(=O)(=O)c2c(C)nn(C(C)(C)C)c2OC(=O)c2ccco2)cc1	tim10-1 inh 46.5, tim23-1 inh 64.4 | tim10-1 conf 31.6 | tim23-1 confirm 46.5
COc1ccc(-c2cc(N)n(S(=O)(=O)c3c(F)c(F)c(F)c(F)c3F)n2)cc1OC	tim10-1 inh 67.7, TIM10 inh 74.8, tim23-1 inh 70.3 | tim10-1 conf 75.2 | tim10 confirm 73.7 | tim23-1 confirm inactive
N/C(=N\OC(=O)c1cccc(Cn2cc(C(F)(F)F)ccc2=O)c1)c1ccc(Cl)cc1	tim10-1 inh 44, tim23-1 inh 51 | tim10-1 conf 56 | tim23-1 confirm 60
CCOC(=O)c1sc(NC(=O)CNCc2cccnc2)c(C(=O)OCC)c1C	none
COc1ccc(/C=N/Nc2cc(N3CCCC3)nc(N3CCCC3)n2)cc1	tim10-1 inh 45, tim23-1 inh 68 | tim10-1 conf inactive | tim23-1 confirm 44
Cc1[nH]n(-c2ccccc2)c(=O)c1/C=N/c1nn[nH]n1	none
CC(=O)Oc1oc(-c2ccccc2)nc1C=Nc1ccccc1	tim10-1 inh 53.4, TIM10 inh 40.6, tim23-1 inh 77.0 | tim10-1 conf 48.6 | tim10 confirm 44.0 | tim23-1 confirm 76.2
C/C(CC(C)(C)C1CCCCC1)=N\NC(N)=S	tim10-1 inh 69, TIM10 inh 55, tim23-1 inh 78 | tim10-1 conf 70 | tim10 confirm 73 | tim23-1 confirm 64
Cc1ccc(Nc2cc(C)nn2-c2nc(C)cc(C)n2)cc1	tim10-1 inh 47.4, TIM10 inh 44.3, tim23-1 inh 53.4, SKKanGAS inh 100.5 | tim10-1 conf inactive | tim10 confirm inactive | tim23-1 confirm 47.2
O=C1SC(SCc2ccccc2)=N/C1=C\c1ccco1	tim10-1 inh 56.7, TIM10 inh 42.8, tim23-1 inh 54.1 | tim10-1 conf 40.0 | tim10 confirm 48.9 | tim23-1 confirm 57.9
CC1CCN(S(=O)(=O)c2ccc(Cl)cc2)CC1	tim10-1 inh 40.2, TIM10 inh 42.4, tim23-1 inh 54.5 | tim10-1 conf 35.8 | tim10 confirm inactive | tim23-1 confirm 40.2
O=C(NCCCc1ccccc1)Nc1cccc(Cl)c1	tim10-1 inh 44.3, TIM10 inh 45.9, tim23-1 inh 56.5 | tim10-1 conf inactive | tim10 confirm inactive | tim23-1 confirm 65.6
CN(C)/C=N/C(=S)Nc1ccccc1	none
COc1cc(/C=N/N(C)C)ccc1OC(=O)c1cccs1	none
O=C(Oc1ccccc1)c1ccccc1	none (no result: tim10-1 inh, TIM10 inh, tim23-1 inh, SKKanGAS inh)
CCOc1cccc(NCc2cc3c(C(C)(C)C)nn(-c4ccccc4)c3[nH]c2=O)c1	tim10-1 inh 49.8, TIM10 inh 42.2, tim23-1 inh 67.8 | tim10-1 conf 41.8 | tim10 confirm inactive | tim23-1 confirm 65.2
O=C(CNC(=O)c1ccccc1)NCCCSc1ccccc1	none (no result: SKKanGAS inh)
CCOC(=O)C1=C(Cc2ccc(C)cc2)C(=O)c2ccccc2C1=O	tim10-1 inh 62, TIM10 inh 57, tim23-1 inh 61, SKKanGAS inh 64 (no result: PfHsp90 set2, ATG4B inhibitor) | tim10-1 conf 68 | tim10 confirm 67 | tim23-1 confirm 60
Nc1ncnc2c1ncn2C1OC(COP(=O)(O)O)C(O)C1O (stereo not given)	PfHsp90 set2 97, tim10-1 inh 85, TIM10 inh 73, tim23-1 inh 81 | tim10-1 conf 84 | tim10 confirm 60 | tim23-1 confirm 88
Cc1ccc2[nH]cc(C(=O)CN3CCC4(CC3)OCCO4)c2c1	none
CCc1ccc(/C=N/N2CCN(c3ccccn3)CC2)cc1	none
COc1ccc(S(=O)(=O)N2CCOCC2)cc1NC(=O)CSc1nnc(C2CC2)n1N	none
O=S(=O)(c1ccccc1)N1CCN(c2ncnc3scc(-c4ccccc4)c23)CC1	none
Cc1ccccc1Nc1nc(N2CCOCC2)nc(N2CCOCC2)n1	none
NNC(=S)Nc1ccccc1Cl	none
CCOC(=O)c1ccc(N=Cc2nc(-c3ccccc3)oc2OC(C)=O)cc1	tim10-1 inh 70.6, TIM10 inh 45.4, tim23-1 inh 57.9 | tim10-1 conf 54.7 | tim10 confirm 68.1 | tim23-1 confirm 83.5
O=C(Nc1ccc(NC(=O)C2CC2)cn1)c1ccccc1	none
COc1ccc(C2CC(=O)C(C=NCCCO)=C(O)C2)cc1 (stereo not given)	none
COc1ccc(-c2nnn(CC(=O)NCc3cccs3)n2)cc1OC	none
N#C/C(N=Nc1ccccc1O)=N\Nc1ccccc1O	tim10-1 inh 65, tim23-1 inh 82 | tim10-1 conf 60 | tim23-1 confirm 66
COc1ccc(Cn2c(=S)[nH]c3cc(C(=O)NCc4cccnc4)ccc3c2=O)cc1	none
C(=N\NCc1ccccc1)/c1ccc2ncccc2c1	none (no result: PfHsp90 set2)
Cc1cccn2c(=O)c(C(=O)NC3CCCCC3)c(O)nc12	tim10-1 inh 43, tim23-1 inh 55 | tim10-1 conf inactive | tim23-1 confirm 44
CCCc1[nH]nc2c1C(c1ccc(OC)cc1OC)C(C#N)=C(N)O2 (stereo not given)	tim10-1 inh 44.0, TIM10 inh 47.3, tim23-1 inh 51.2 | tim10-1 conf 36.3 | tim10 confirm 37.5 | tim23-1 confirm 50.5
COc1ccc(C(=O)n2cc(C(=O)c3cc(C)ccc3O)cn2)cc1	none
Cc1ccc(CSc2nc3ccccc3cc2C=O)cc1	tim10-1 inh 47.6, tim23-1 inh 69.2 | tim10-1 conf 47.1 | tim23-1 confirm 56.8
O=C(c1ccc([N+](=O)[O-])o1)N1CCc2ccccc21	tim10-1 inh 65.5, TIM10 inh 67.3, tim23-1 inh 77.3 | tim10-1 conf 76.9 | tim10 confirm 79.1 | tim23-1 confirm 85.7
Cc1csc2nc(O)c(C(=O)NC3CCCCCC3)c(=O)n12	tim10-1 inh 41, tim23-1 inh 65 (no result: PfHsp90 set2) | tim10-1 conf inactive | tim23-1 confirm 51
